Rows were chosen to be rich in hits. Some 12% of all compounds tested hit in one or more screens of this group.
Sfp PPTase inh: qHTS Assay for Inhibitors of Bacillus subtilis Sfp phosphopantetheinyl transferase (PPTase); 4'-phosphopantetheinyl transferase ffp (Bacillus subtilis), Q9F4F7; Biochemical Sfp PPTase activity, qHTS; Potency, µM, usual class: inhibitors; hit rate 3.5% among 310,000; AID 1490, 2009;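 also: the enzyme is Sfp with the accession as filed and its product quenches rhodamine fluorescence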
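Fluorescence-quenching assay with 15 nM Sfp, 5 uM rhodamine-CoA and 12.5 uM BHQ-2-labelled ybbR peptide in pH 7.6 Hepes/MgCl2 buffer. Enzyme was pre-incubated with compound for 15 min at room temperature. Rate was taken from the 30-min fluorescence change (525/598 nm).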
JMJD2A Tudor: qHTS Assay for Inhibitors of JMJD2A-Tudor Domain; AID 504339, 2011; Potency, µM (doses to about 114 µM), actives largely listed as inhibitors; AlphaScreen JMJD2A-Tudor / H3K4me3 peptide binding; hit rate 4.4% among 390,000; Lysine-specific demethylase 4A (Homo sapiens), O75164; also: nearly all actives have a fitted effect of over 50% in size
Target sequence (O75164 whole entry, looked up, the tested form may be a part): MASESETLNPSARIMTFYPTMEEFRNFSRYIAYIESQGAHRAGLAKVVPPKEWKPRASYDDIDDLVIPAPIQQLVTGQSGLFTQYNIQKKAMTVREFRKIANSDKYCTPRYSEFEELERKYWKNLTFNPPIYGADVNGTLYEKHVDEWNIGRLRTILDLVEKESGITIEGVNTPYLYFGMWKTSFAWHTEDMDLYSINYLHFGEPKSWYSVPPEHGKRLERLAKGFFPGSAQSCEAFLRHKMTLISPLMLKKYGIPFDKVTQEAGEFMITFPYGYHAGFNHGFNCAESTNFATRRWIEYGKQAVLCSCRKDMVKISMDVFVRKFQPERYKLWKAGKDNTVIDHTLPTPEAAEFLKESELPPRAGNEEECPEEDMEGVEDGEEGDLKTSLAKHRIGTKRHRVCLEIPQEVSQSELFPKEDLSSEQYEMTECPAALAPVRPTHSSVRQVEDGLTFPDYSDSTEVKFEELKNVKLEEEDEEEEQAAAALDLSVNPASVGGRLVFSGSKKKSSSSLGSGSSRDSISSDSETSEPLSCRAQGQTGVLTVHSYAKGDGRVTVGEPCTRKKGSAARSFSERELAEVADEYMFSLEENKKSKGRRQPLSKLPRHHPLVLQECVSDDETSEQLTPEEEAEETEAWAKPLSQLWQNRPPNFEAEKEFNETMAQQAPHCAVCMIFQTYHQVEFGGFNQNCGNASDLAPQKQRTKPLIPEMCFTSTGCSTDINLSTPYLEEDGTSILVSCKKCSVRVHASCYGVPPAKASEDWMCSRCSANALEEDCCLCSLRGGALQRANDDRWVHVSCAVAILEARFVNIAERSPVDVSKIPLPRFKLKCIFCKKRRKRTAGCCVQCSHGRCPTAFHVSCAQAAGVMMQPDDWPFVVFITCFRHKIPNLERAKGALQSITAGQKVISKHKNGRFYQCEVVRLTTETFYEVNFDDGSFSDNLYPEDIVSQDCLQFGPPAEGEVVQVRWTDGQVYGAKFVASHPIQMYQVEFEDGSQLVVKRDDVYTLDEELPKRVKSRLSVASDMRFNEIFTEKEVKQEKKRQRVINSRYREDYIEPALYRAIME
BAZ2B block: qHTS Assay for Inhibitors of BAZ2B; AlphaScreen BAZ2B-H3K14Ac peptide displacement; Potency, µM (series often up to 114 µM), hits mostly inhibitors; hit rate 4.4% among 360,000; also: nearly all actives have a fitted effect of over 60% in size
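AlphaScreen luminescence quantifies BAZ2B engagement of H3K14Ac peptide; the protein and biotinylated peptide are both at 50 nM final, buffer PBS pH 7.4 with 0.01% Tween-20, all steps at room temperature.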
G9a inh: qHTS Assay for Inhibitors of Histone Lysine Methyltransferase G9a; Histone-lysine N-methyltransferase EHMT2 (Homo sapiens), Q96KQ7; hit rate 8.8% among 350,000; G9a H3K9 monomethylation, AlphaScreen, 2 h; Potency, µM (series often up to 102 µM), hits mostly inhibitors; also: nearly all actives have a fitted effect of over 75% in size
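Readings reflect AlphaScreen signal from monomethyl-H3K9 antibody detection. HMT at 20 nM; substrate b-H3K9 500 nM; cofactor SAM 20 uM; 2 h RT reaction; compounds tested as titrations in qHTS with 15 min preincubation.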
HP1b binding inh: HTS for Inhibitors of HP1-beta Chromodomain Interactions with Methylated Histone Tails; Chromobox protein homolog 1 (Homo sapiens), P83916; AlphaScreen HP1-beta / biotin-H3K9me3 peptide binding; Potency, µM (highest dose often 114 µM), most hits filed as inhibitors; hit rate 0.56% among 390,000; AID 540317, 2011; also: nearly all actives have a fitted effect of over 70% in size
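AlphaScreen: HP1-beta (50 nM) preformed 30 min with biotin-H3(1-18)K9me3 peptide (50 nM) in PBS pH 7.4, 0.01% Tween-20. Compound added for 30 min at RT, then streptavidin donor/nickel chelate acceptor beads (10 ug/mL) for 30 min.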
TDP1 block: qHTS Assay for Inhibitors of Tyrosyl-DNA Phosphodiesterase (TDP1) | hit rate 0.28% among 350,000 | Potency, µM (highest dose often 130 µM), hits mostly inhibitors | AID 485290, 2010 | Tyrosyl-DNA phosphodiesterase 1 (Homo sapiens), Q9NUW8 | recombinant TDP1, AlphaScreen DNA substrate cleavage; also: nearly all actives have a fitted effect of over 40% in size
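Tdp1 1 nM final; 15 min RT w/ cpd; substrate 15 nM, 5 min; beads 10 ug/ml, 10 min; AlphaScreen read. Neg ctrl: no enzyme.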
Each line names hits and unclear results; the compound was inactive in the other large screens. Calls follow the shape of the dose curve; as a rule, active = well fitted curve in the direction sought with a large enough effect; inconclusive = small, poorly fitted or top-dose-only effect, or another doubt; inactive = no such curve, though single readings can be large; an effect the other way counts as inactive or inconclusive.

Oc1ccccc1C(=S)N1CCCC1	Sfp PPTase inh 50µM (no result: TDP1 block)
COc1ccc(S(=O)(=O)/N=C2/C=CC(=O)C(C)=C2C)cc1	Sfp PPTase inh 79µM, G9a inh inconclusive, HP1b binding inh inconclusive
O=C(Nc1nc(-c2ccccn2)cs1)C1CC1	JMJD2A Tudor 56.2µM, BAZ2B block 50.1µM
COc1ccc(Cl)cc1NC(=O)CN(C)C(=O)c1cccc2cccnc12	none (no result: Sfp PPTase inh, BAZ2B block, G9a inh)
C/C(=C\C(=O)c1ccccc1)Nc1ccc(O)cc1	JMJD2A Tudor inconclusive, BAZ2B block inconclusive, G9a inh 28µM
Cc1nc2c(s1)sc1ccccc12	none
COc1ccc(CCNC(=O)C(C(=O)c2ccccc2)n2cc(Cl)ccc2=O)cc1OC (configuration not stated)	G9a inh 50µM
CCCCN1C(=O)c2ccccc2C1C(=O)NC1CCCC1 (configuration not stated)	none
CCc1ccc(NC(=O)CCNS(=O)(=O)c2ccc3c(c2)oc(=O)n3C)cc1	none (no result: Sfp PPTase inh)
O=C(NCCc1ccccc1)c1ccc2nc(-c3ccco3)c(-c3ccco3)nc2c1	Sfp PPTase inh 25µM, JMJD2A Tudor 56µM, BAZ2B block 10µM, G9a inh 1.4µM, HP1b binding inh inconclusive
CC(C)(C)c1ccc(C(=O)O)c(C(=O)c2ccc(C(=O)O)cc2)c1	BAZ2B block inconclusive (no result: TDP1 block)
O=C(NCCN1CCc2ccccc2C1)C1CCN(S(=O)(=O)N2CCC3(CC2)OCCO3)CC1	BAZ2B block inconclusive
O=C(NNc1nc2ccccc2s1)c1ccc(F)cc1	none
CC(=O)Nc1ccc(S(=O)(=O)NCCSc2ccccn2)cc1	JMJD2A Tudor inconclusive, G9a inh 2.5µM
O=S(=O)(CCc1ccncc1)c1ccc(Cl)cc1	BAZ2B block inconclusive, G9a inh 35µM (no result: TDP1 block)
Cc1ccoc1C(=O)NCCCNC(=O)c1occc1C	JMJD2A Tudor inconclusive, HP1b binding inh inconclusive
Cn1c(=O)c2c(ncn2CC(=O)OCC(=O)Nc2ccc(F)cc2Cl)n(C)c1=O	none (no result: Sfp PPTase inh, BAZ2B block, G9a inh)
Cc1ccc(/C=C/C(=O)N2CCCC(C(N)=O)C2)o1 (configuration not stated)	Sfp PPTase inh 18µM, G9a inh 56µM
Cc1ccc(NC(=O)CN2C(=O)N/C(=C/c3ccc(C)s3)C2=O)cc1	Sfp PPTase inh 39.8µM, G9a inh inconclusive
COc1cc(Cl)ccc1NC(=S)N(CCCN1CCOCC1)Cc1cn(C)c2ccccc12	Sfp PPTase inh 11µM, JMJD2A Tudor inconclusive, BAZ2B block inconclusive, G9a inh 18µM, HP1b binding inh inconclusive
Cc1[nH]n(C(N)=S)c(=O)c1N=Nc1ccc2ccccc2c1	JMJD2A Tudor 45µM, BAZ2B block 25µM, G9a inh 32µM, HP1b binding inh inconclusive
COc1ccc(-c2c(C#N)c(SCC(=O)Nc3ccc(C)c(C)c3)nc(C)c2C(=O)Nc2ccc(Cl)cc2)cc1	none (no result: Sfp PPTase inh)
COc1ccccc1NNC(=O)c1cc(C(C)(C)C)nn1Cc1ccccc1	BAZ2B block inconclusive, G9a inh 12.6µM
CC(C)C(=O)N[C@H]1CCCN1C(=O)/C=C\c1ccccc1	none (no result: JMJD2A Tudor, BAZ2B block, G9a inh, HP1b binding inh)
O=C(NCc1ccco1)c1cc(-c2ccccc2)nc2ccccc12	none
CCCSc1nnc(CSc2nc(C)cc(C)n2)n1C	JMJD2A Tudor 56µM
Nc1ccc(Nc2ccc([N+](=O)[O-])cc2[N+](=O)[O-])cc1	JMJD2A Tudor inconclusive, BAZ2B block 28µM, G9a inh 45µM, HP1b binding inh inconclusive
C[C@H]1CC[C@@H]2N(C1)C[C@H]1[C@@H]3C[C@H]4[C@@H](C/C(=N\O)[C@H]5C[C@@H](O)CC[C@@]54C)[C@@H]3CC[C@H]1[C@]2(C)O	none (no result: JMJD2A Tudor, BAZ2B block, G9a inh, HP1b binding inh)
COc1ccc(-c2[nH]ncc2CN(CC2CCC(=O)N2)C(C)C)cc1F (configuration not stated)	JMJD2A Tudor inconclusive, G9a inh inconclusive
COc1ccc(NC(=O)c2ccc(=O)[nH]c2)cc1S(=O)(=O)N1CCCCC1	none (no result: JMJD2A Tudor, HP1b binding inh)
CCCCCCCCCCCCC/C=C/[C@@H](O)C(CO)NC(C)=O (some centres not stated)	none (no result: JMJD2A Tudor, BAZ2B block, G9a inh, HP1b binding inh)
O=C(ONc1ccc(N=NC(=O)c2ccccc2O)cc1)c1ccccc1	JMJD2A Tudor inconclusive, BAZ2B block 10µM, G9a inh inconclusive
COc1ccc(C2(C)NC(=O)N(CC(=O)Nc3c(C)n(C)n(-c4ccccc4)c3=O)C2=O)cc1 (configuration not stated)	G9a inh 56µM (no result: Sfp PPTase inh)
Cc1ccc(S(=O)(=O)N2CCCC(C)C2)cc1 (configuration not stated)	none (no result: TDP1 block)
CCCCCCCCCCCCC/C=C/[C@@H](O)[C@H](CO)NCCCCCCCC	none (no result: JMJD2A Tudor, BAZ2B block, HP1b binding inh)
CN(C)c1ccc(C=c2c3cc([N+](=O)[O-])ccc3n3c2cc(-c2ccccc2)[n+]3C)cc1	JMJD2A Tudor 11µM, HP1b binding inh 11µM (no result: Sfp PPTase inh, BAZ2B block, G9a inh, TDP1 block)
CCn1nc(C)c(CN2CCC(C(=O)Nc3cccc(-c4cccc(F)c4)c3)CC2)c1C	none
Cc1ccc2c(c1)C(Cc1ccccc1F)C(=O)N2 (configuration not stated)	none (no result: Sfp PPTase inh)
COc1cccc2oc(-c3ccco3)cc(=O)c12	G9a inh 5.6µM
CCCOc1cccc(C2C(C(=O)c3cccs3)=C(O)C(=O)N2Cc2cccnc2)c1 (configuration not stated)	G9a inh inconclusive, HP1b binding inh inconclusive
CN1C(=O)C(=O)/C(=C(/O)c2ccc(Br)cc2)C1c1ccc(F)cc1 (configuration not stated)	G9a inh 71µM
COc1ccccc1CNC(=O)/C=C/c1ccc(S(=O)(=O)N2CCOCC2)cc1	none
Nc1ccc2nc[nH]c2c1	JMJD2A Tudor inconclusive, G9a inh 50µM
C/C(N)=C(/C#N)C(=O)COC(=O)c1ccc(C#N)cc1	BAZ2B block inconclusive, G9a inh 22µM (no result: TDP1 block)
Cc1ccc(NNC(=O)c2cc(C(C)(C)C)nn2Cc2ccccc2)cc1	JMJD2A Tudor 70.8µM, G9a inh 3.55µM, HP1b binding inh inconclusive
CCc1ccccc1N=C1S/C(=C/c2ccccc2OCC(=O)N2CCOCC2)C(=O)N1C	Sfp PPTase inh inconclusive, JMJD2A Tudor inconclusive, BAZ2B block inconclusive, G9a inh inconclusive
O=C(NCCCN1CCCCCC1)c1cc2c(=O)oc3ccccc3c2s1	G9a inh 79µM
COc1cccc(C2=Nn3c(nnc3-c3cc(OC)cc(OC)c3)SC2)c1	none (no result: BAZ2B block, G9a inh, HP1b binding inh)
COc1cc(OC)c(NC(=O)C2CCN(S(=O)(=O)c3c(C)noc3/C=C/c3c(C)cc(C)cc3C)CC2)cc1Cl	none (no result: Sfp PPTase inh)

Screening data as filed in PubChem.
